Data published in PubChem BioAssay (EPA / NIEHS).
Records with an inconclusive call do not appear. Activity calls are given as the source filed them. How the source made its calls: active means hit-call score of the fitted dose curve at least 0.9, where 1 is the maximum; inconclusive means response in the unintended direction; inactive means score below 0.9.

What was measured:
[1] = TOX21_p53_BLA_p2_viability: Viability Assessment in the Tox21 HCT-116 p53 Agonism Beta-lactamase Assay, Phase 2 (AID 2283591);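 further: compound exposure lasted 16 h at 37 °C; actives lower the ATP signal meaning cytotoxicity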
How it was run: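 HCT116 p53-bla cells, 4000/well, dosed after 5 h plating (217-fold dilution of DMSO stocks) and incubated 16 h at 37C. Viability taken as cellular ATP by CellTiter-Glo luminescence after 30 min RT; signal loss marks cytotoxicity.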

[2] = molecular target: Cellular tumor antigen p53 (Homo sapiens) (UniProt P04637); assay: TOX21_p53_BLA_p2_ratio: Tox21 HCT-116 p53 Agonism Beta-lactamase Assay, Ratio, Phase 2 (AID 2283592)
How it was run: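 Cleaved-to-uncleaved substrate ratio (460 vs 530 nm) measured in HCT116 cells with an inducible beta-lactamase reporter linked to p53 activity. Compounds incubated 16 h at 37C before 2 h room-temperature CCF4-AM loading.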

[3] = molecular target: Cellular tumor antigen p53 (Homo sapiens) (UniProt P04637); assay: TOX21_p53_BLA_p3_ratio: Tox21 HCT-116 p53 Agonism Beta-lactamase Assay, Ratio, Phase 3 (AID 2283596)
How it was run: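 Cells were seeded at 4000/well, rested 5 h at 37C, then dosed with DMSO compound solutions (217-fold dilution) for 16 h. CCF4-AM substrate was loaded for 2 h at room temperature, and the 460/530 nm emission ratio was fitted for gain of signal versus DMSO.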

[4] = molecular target: Cellular tumor antigen p53 (Homo sapiens) (UniProt P04637); assay: TOX21_p53_BLA_p5_ratio: Tox21 HCT-116 p53 Agonism Beta-lactamase Assay, Ratio, Phase 5 (AID 2283599)
How it was run: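 HCT-116 p53-bla cells (4000/well) plated 5 h, dosed with compound (217-fold DMSO dilution) for 16 h at 37 C; CCF4-AM substrate 2 h at room temperature. Activity is the 460/530 nm emission ratio (405 nm excitation), fitted in gain-of-signal direction versus DMSO.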

[5] = TOX21_p53_BLA_p5_viability: Viability Assessment in the Tox21 HCT-116 p53 Agonism Beta-lactamase Assay, Phase 5 (AID 2283600)
How it was run: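 Viability is taken from cellular ATP content, measured by luciferase luminescence in the same wells after the beta-lactamase ratio read. Cells are seeded at 4000 per well and exposed to DMSO-dissolved compounds, diluted 217-fold, for 16 h.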

[6] = molecular target: Cellular tumor antigen p53 (Homo sapiens) (UniProt P04637); assay: TOX21_p53_BLA_p4_ratio: Tox21 HCT-116 p53 Agonism Beta-lactamase Assay, Ratio, Phase 4 (AID 2283601)
How it was run: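 HCT-116 p53 beta-lactamase reporter cells (4000/well) preincubated 5 h, then compound (217-fold dilution of DMSO stock) for 16 h at 37C. CCF4-AM substrate added 2 h at room temperature; 460/530 nm emission ratio fitted upward versus DMSO.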

Measured: outcome

Chain of Cellular tumor antigen p53 (Homo sapiens) (P04637 whole entry, looked up): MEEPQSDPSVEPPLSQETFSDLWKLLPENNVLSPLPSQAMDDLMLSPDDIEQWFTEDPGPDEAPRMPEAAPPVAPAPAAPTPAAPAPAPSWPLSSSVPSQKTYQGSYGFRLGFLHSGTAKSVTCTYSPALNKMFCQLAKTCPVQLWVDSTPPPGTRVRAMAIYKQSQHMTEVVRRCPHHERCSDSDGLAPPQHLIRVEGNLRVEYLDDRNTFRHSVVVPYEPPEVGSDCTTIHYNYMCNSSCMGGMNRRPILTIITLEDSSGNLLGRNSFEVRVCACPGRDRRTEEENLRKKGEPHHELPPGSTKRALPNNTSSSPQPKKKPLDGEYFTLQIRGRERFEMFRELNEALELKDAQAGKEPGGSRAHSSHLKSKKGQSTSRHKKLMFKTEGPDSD

NCCCCCC(=O)O
inactive: all assays above

CN(C)CCC[C@@]1(c2ccc(F)cc2)OCc2cc(C#N)ccc21
not listed: [5]
inactive: all other assays above

C/C=C/c1ccc(OCC)c(O)c1
inactive: all assays above

CC1=C(C(=O)O)N2C(=O)[C@@H](NC(=O)[C@H](N)c3ccc(O)cc3)[C@H]2SC1
inactive: all assays above

CO/N=C(\C(=O)N[C@@H]1C(=O)N2C(C(=O)O)=CCS[C@H]12)c1csc(N)n1
inactive: all assays above

COc1cc(NS(=O)(=O)c2ccc(N)cc2)ncn1
inactive: all assays above

Nc1cc(=O)[nH]c(N)n1
inactive: all assays above

COC(=O)CCCCCCCCC(=O)OC
not listed: [5]
inactive: all other assays above
